# A selection: hits, their analogues and other compounds. The true share with any hit is near 12%.
# Sfp PPTase inh = blocks B. subtilis Sfp PPTase activity | Q9F4F7 | Biochemical Sfp PPTase activity, qHTS | Potency, µM, without a hit: largest response in the series, negative = inhibition, most hits filed as inhibitors | 310,000 tested, 3.5% active;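 also: the enzyme is Sfp with the accession as filed and its product quenches rhodamine fluorescence; 0% = enzyme reaction without inhibitor and -100% = no enzyme wells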
#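 With Hepes-Na pH 7.6 buffer containing 10 mM MgCl2, Sfp (15 nM) modified BHQ-2-YbbR (12.5 uM) using rhodamine-CoA (5 uM). Two reads 30 minutes apart at 525/598 nm yielded each well's rate.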
# BAZ2B inh = BAZ2B (human) inhibition; Q9UIF8; AlphaScreen BAZ2B-H3K14Ac peptide displacement; Potency, µM (titrated, usually from 114 µM), without a hit: at the top dose activity change, negative = inhibition, actives largely listed as inhibitors; 360,000 tested, 4.4% active; also: % is scaled to controls: 0 for no effect and ±100 for the full control effect; nearly all actives have a fitted effect of over 60% in size
#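 Compounds, titrated to a top concentration of 110 uM, were incubated 30 min at room temperature with preformed BAZ2B/acetyl-K14 H3 peptide complex (50 nM each). Proximity signal was measured by AlphaScreen after 20 min with beads.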
# G9a block = G9a (human) methyltransferase inhibition; G9a H3K9 monomethylation, AlphaScreen, 2 h; Q96KQ7; Potency, µM (doses to about 102 µM), for inactives: at the highest dose activity, negative = inhibition, actives largely listed as inhibitors; AID 504332; 350,000 tested, 8.8% active; also: % is scaled to controls: 0 for no effect and ±100 for the full control effect; nearly all actives have a fitted effect of over 75% in size
#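 Methyltransferase reactions run at room temperature for 2 h (20 nM enzyme, 500 nM biotin-H3K9 peptide, 20 uM SAM) after a 15 min compound preincubation; product detected by AlphaScreen beads and anti-H3K9me1 antibody.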
# HP1b chromo inh = blocks HP1-beta chromodomain binding to methylated histone tails; 390,000 tested, 0.56% active; AlphaScreen HP1-beta / biotin-H3K9me3 peptide binding; Potency, µM (titrated, usually from 114 µM), without a hit: at the highest dose activity change, negative = inhibition, hits mostly inhibitors; AID 540317; P83916; also: nearly all actives have a fitted effect of over 70% in size
#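 HP1-beta protein (50 nM final) preincubated 30 min at room temperature with biotinylated H3(1-18)K9me3 peptide (50 nM) in PBS pH 7.4, 0.01% Tween-20, then compound added for 30 min. AlphaScreen streptavidin donor/nickel chelate acceptor beads (10 ug/mL final), 30 min dark, luminescence read.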
# L3MBTL1 block = blocks human L3MBTL1 | Q9Y468 | AlphaScreen L3MBTL1–H3K9me1 peptide binding | Potency, µM (titrated, usually from 57.1 µM), without a hit: at the top dose activity, negative = inhibition, most hits filed as inhibitors | 230,000 tested, 0.66% active | AID 485360; also: % is scaled to controls: 0 for no effect and ±100 for the full control effect; nearly all actives have a fitted effect of over 60% in size
#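 AlphaScreen assay: L3MBTL1 (50 nM final) was preincubated 30 min at room temperature with biotinylated H3(1-15)K9me1 peptide (75 nM final), then 30 min with library compounds; streptavidin donor and nickel chelate acceptor beads (10 ug/mL final) added, 30 min dark.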
# JMJD2A Tudor = inhibitors of human JMJD2A Tudor domain. AID 504339. O75164. 390,000 tested, 4.4% active. Potency, µM (doses to about 114 µM), without a hit: top-dose activity change, negative = inhibition, actives largely listed as inhibitors. AlphaScreen JMJD2A-Tudor / H3K4me3 peptide binding; also: % is scaled to controls: 0 for no effect and ±100 for the full control effect; nearly all actives have a fitted effect of over 50% in size
# Active calls of the source: *; ? = inconclusive; . = no result shown; [ ] = dose if it differs, or a comment. Calls follow the shape of the dose curve; as a rule, active = well fitted curve in the direction sought with a large enough effect; inconclusive = small, poorly fitted or top-dose-only effect, or another doubt; inactive = no such curve, though single readings can be large; an effect the other way counts as inactive or inconclusive. Potency is read from the fitted curve at half-maximal effect.
SMILES,Sfp PPTase inh,BAZ2B inh,G9a block,HP1b chromo inh,L3MBTL1 block,JMJD2A Tudor
CCOC(=O)c1c(C)nc(C)c(C(=O)OCC)c1-c1ccc(O)c(OC)c1,32µM*,8%,8.9µM*,?,.,-22%
Cc1ccc(NC(=O)C2=CC(c3ccc(C)cc3)=NS(=O)(=O)N2C)cc1,14%,1%,40µM*,3%,-12%,?
Cc1ccc(-c2nnn(CC(=O)NCC3COCCO3)n2)o1 (centres undefined),23%,-2%,16%[59 µM],?,-1%,50µM*
C[C@H](NC(=O)c1nc[nH]c1C(=O)NCCCCCN)C(=O)OCc1ccccc1,.,50µM*,-10%[2.33 µM],26%,0%,45µM*
Cc1nn(CCC(=O)NC(C)C)c(=O)c2nn(-c3ccccc3)c(C)c12,.,-8%,-23%[59 µM],14%,.,0%
Cc1ccccc1N1C(S)=C(C#N)C(=O)NC1c1cccs1 (centres undefined),6%,?,7.9µM*,26%,.,-27%
CCc1cc(C(=O)OC)c(NC(=O)CN2CCN(C(=O)c3ccco3)CC2)s1,-3%,-14%,.,43%,.,9%
COc1cc(NS(=O)(=O)c2ccc(NC(=O)c3cccs3)cc2)nc(OC)n1,6%,-15%,-14%,-3%,.,-19%
O=[N+]([O-])c1cc(/C=N/N/C(=N/c2ccccn2)c2ccccn2)ccc1O,12%,32µM*,50µM*,-7%,?,79µM*
COc1cccc(C(=O)Nc2nc(-c3nnn(-c4cccc(Cl)c4C)c3C)ns2)c1,.,-2%,-1%[59 µM],13%,.,-26%
CCc1nn2c(=O)cc(COC(=O)Cc3ccccc3)nc2s1,.,-1%,2%[59 µM],16%,.,-11%
O=C(COc1cccc(Br)c1)N/N=C1\CCSC1,11%,-17%,-21%,2%,-1%,71µM*
CCOC(=O)c1c(C)[nH]c(N=Nc2ccc(OC)cc2)c1C,50µM*,40µM*,28µM*,?,.,56µM*
CCCCN1CCC(n2c(=O)[nH]c3ccccc32)CC1,.,.,9.5µM*,.,.,.
O=C(Cn1c(NCCO)nc2ccccc21)c1ccc(F)cc1,9%,-15%,14%,37%,-5%,-1%
Clc1ccc2nc(-c3cccs3)c(Nc3ccc4c(c3)OCCO4)n2c1,.,-1%,4%[59 µM],83%,.,-3%
C/C(=N\NC(=S)NCC(C)(C)C)c1cc(F)cc(F)c1O,23%,7.1µM*,-1%,9%,-26%,-25%
Cc1ccc(NC(=O)Cn2nc(Cc3ccncc3)c3ccccc3c2=O)c(Cl)c1,.,71µM*,-39%[59 µM],62%,.,?
Cc1ccc(NS(=O)(=O)c2cc3[nH]c(=O)c(=O)[nH]c3cc2C)cc1N(C)C,.,-30%,-28%[59 µM],5%,.,-19%
CCOc1ccc(S(=O)(=O)n2nc(C)c(S(=O)(=O)N3CCOCC3)c2C)cc1,-1%,?,50µM*,7%,.,-15%
CCN(CC)CCCNC(=O)CCC(=O)NNc1nc2ccccc2c2nc(C)nn12,14%,?,-30%,13%,.,-24%
Cc1ccc2[nH]c(=O)c(C(c3nnnn3C(C)(C)C)N3CCN(C(=O)c4ccco4)CC3)cc2c1 (centres undefined),45µM*,14%,-9%[0.501 µM],1%,50%,-28%
Cc1ccc(S(=O)(=O)NCC(=O)OCC(=O)NCc2ccc3c(c2)OCO3)cc1,.,12%,56µM*,-3%,6%,-16%
O=C(N/N=C/c1ccccn1)c1ccc(NC(=O)c2ccc(F)cc2)cc1,-24%,3%,50µM*,40%,.,-22%
Cc1ccc(C(=O)Nc2nc3ccccc3c(=O)s2)cc1,56µM*,?,8.9µM*,17%,10%,89µM*
SMILES,Sfp PPTase inh,BAZ2B inh,G9a block,HP1b chromo inh,L3MBTL1 block,JMJD2A Tudor
O=C(Nc1ccc(F)c(F)c1)c1ccc(-n2cncn2)c([N+](=O)[O-])c1,.,-7%,10%[12.7 µM],15%,-1%,-13%
CCc1ccc(NC(=O)c2nc3nc(C)cc(C(F)F)n3n2)cc1,.,0%,-15%[59 µM],11%,.,-17%
C=Cc1ccc(Cn2c(SCC(=O)N3CCN(c4ccc(F)cc4)CC3)nc3ccccc32)cc1,.,-25%,?,17%,.,-22%
Cc1ccccc1NC(=O)Cc1nc(COC(=O)c2ccccn2)cs1,.,9%,50µM*,20%,2%,1%
Nc1nnc(SCC(=O)c2ccccc2)s1,13%,.,7%[59 µM],16%,-6%,-13%
COCCNC(=O)CSc1ccccc1C(=O)NC1CCSc2ccccc21 (centres undefined),-3%,-14%,35µM*,-4%,.,-9%
O=C(C[n+]1ccccc1)N/N=C/c1c(F)cccc1Cl,0%,56µM*,-4%,28%,.,-11%
Cc1ccc2oc(=O)c3cc(C(=O)Nc4cccc(C#N)c4)sc3c2c1,.,-30%,0%[59 µM],44%,.,3%
Cc1cnc(N=Nc2ccccc2)[nH]1,.,.,.,11%[57 µM],.,?
CCCC[C@H](NC(=O)[C@@H]1CCCN1C(=O)[C@H]1CCCN1C(=O)[C@H](Cc1ccccc1)NC(=O)[C@@H](Cc1c[nH]c2ccccc12)NC(=O)[C@H](C)NC(=O)[C@H](CCCN=C(N)N)NC(=O)OC(C)(C)C)C(N)=O,-28%,.,.,.,.,.
CCc1ccc(NC(=O)C(=O)NCC(c2cccnc2)N2CCN(Cc3ccccc3)CC2)cc1 (centres undefined),.,2%,-3%[59 µM],34%,.,-13%
Cc1ccc(-c2nnn(CC(=O)NCC3CC3)n2)o1,6%,10%,0%[59 µM],17%,0%,-21%
O=C(O)C1Oc2cc3ccccc3cc2O1,17%,-23%,45µM*,?,.,?
CCOc1cc(N2CCOCC2)c(OCC)cc1NC(=O)CSc1nccc(C)n1,11%,-23%,-51%,12%,-2%,-24%
CCOc1ccccc1/C=N/Nc1nc2c(N)ncnc2n1[C@H]1O[C@@H](CO)[C@H](O)[C@@H]1O,56µM*,-9%,10%[59 µM],36%,-3%,-14%
COc1ccccc1Oc1ccc(S(=O)(=O)N2CCN(C)CC2)cc1,16%,.,-19%,-1%,-4%,-22%
Cc1ccc(NS(=O)(=O)c2cc(C(=O)N3CCN(C)CC3)ccc2C)cc1,4%,-4%,28%[59 µM],30%,1%,-11%
COc1cc2cc(CNc3ccccc3)c(=O)n(CC(=O)Nc3cc(C)cc(C)c3)c2cc1OC,.,-17%,-40%[59 µM],31%,.,-4%
COc1ccccc1C1CC(c2c(-c3ccccc3)c3cc(Cl)ccc3[nH]c2=O)=NN1S(C)(=O)=O (centres undefined),-25%,-5%,?,30%,-7%,-18%
C=CCC(CC=C)(CNC(=O)C(=O)Nc1cccc(C(F)(F)F)c1)c1ccccc1,.,6%,39%[59 µM],53%,.,0%
COc1cc(O)c(C(CCN2CCCC(C)C2)c2ccc3c(c2)OCO3)c(OC)c1 (centres undefined),5%,-29%,6%[12.7 µM],-19%,.,-36%
COc1ccc(NC(=O)C2C3C=CC(C3)C2C(=O)NCc2ccco2)c(OC)c1 (centres undefined),-4%,-8%,-2%[59 µM],18%,-5%,-6%
NNc1nc(NCc2ccccc2)nc(N2CCOCC2)n1,10%,79µM*,2%[59 µM],26%,-19%,?
Cc1cc2n(n1)CCC(=O)N2Cc1ccc(C(=O)Nc2ccc(F)cc2F)cc1,.,-6%,-29%[59 µM],3%,.,-19%

# Compound activity: PubChem BioAssay, National Center for Advancing Translational Sciences (NCATS)
